Compounds with a hit are over-represented: about 21% of the library has one in this group of screens.
Shiga toxin inh: Shiga toxin inhibition. Vero cells, Shiga toxin protein synthesis inhibition reporter. inhibition, % at 38.7 µM. 290,000 compounds, 9.2% hits; in the data active = inhibition mostly above about 28%, no sharp cut-off; inactive = mostly below about 43%
Pf growth 96h: inhibits malaria parasite growth, 96 h. P. falciparum luciferase reporter growth, 96 h. Potency, µM (series often up to 28.7 µM), most hits filed as inhibitors. 320,000 compounds, 6.9% hits. AID 504834
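Two-generation exposure (96 h) targets delayed-death phenotype. Reporter parasites carrying integrated firefly luciferase, in red cells at 2% hematocrit and 0.05% parasitemia final, kept at 37 C, 5% CO2; luminescence loss indicates inhibition.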
HCMV antiviral: inhibitors of human cytomegalovirus | HFF cells, HCMV-luciferase reporter, 72 h; active compounds read low | AID 1259415 | activity change, negative = inhibition, % at 57.5 µM | 410,000 compounds, 4.5% hits; in the data active = activity change below about -60%; inconclusive = no clear call, values can overlap the other calls; inactive = above about -39%
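Luciferase read-out from HCMV-luciferase-infected HFFs (MOI 1 PFU/cell) 72 h post infection at 37C; compounds added after 16 h cell attachment; activity normalized between buffer-only basal and Salinomycin (10uM) inhibitor controls.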
Pf growth 48h: inhibits P. falciparum growth in the first generation, 48 h. P. falciparum luciferase growth in erythrocytes, 48 h. Potency, µM (series often up to 28.7 µM), hits mostly inhibitors. 310,000 compounds, 5.9% hits
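First compound was added to culture medium, then infected red cells at 0.1% parasitemia and 2% hematocrit (final). After incubation at 37 C under 5% CO2, luciferase detection reagent was dispensed and light output recorded.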
Cycloheximide cs: counter-screen for Shiga toxin inhibitors: cycloheximide protein synthesis inhibition. cell reporter, cycloheximide protein synthesis inhibition counterscreen. 300,000 compounds, 12% hits. AID 2314. max response, %; in the data active = max response mostly above about 13%, no sharp cut-off; inactive = mostly below about 14%; also: read at 38.3 µM for the half of the compounds with a filed dose
HCV inhibitor: HCV inhibition; Huh7.5.1 HCVcc-Cre infection, luciferase reporter, 44 h; Potency, µM (doses to about 41.8 µM), hits mostly inhibitors; 340,000 compounds, 3.4% hits
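After 44 h co-culture of compound, cells and HCVcc-Cre (~0.5 moi), substrate is added for 15 min at room temperature and luciferase measured over 15 sec. Cells were seeded at 1,000/well and pre-cultured 4 h.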
A number is an active result; - = inactive; ? = inconclusive; . = not tested or not shown; [ ] = remark or other dose. Unless noted, calls follow the shape of the dose curve; as a rule, active = well fitted inhibition curve with a large enough effect; inconclusive = small, poorly fitted or top-dose-only effect, or another doubt; inactive = no such curve, though single readings can be large or run the other way.

SMILES	Shiga toxin inh	Pf growth 96h	HCMV antiviral	Pf growth 48h	Cycloheximide cs	HCV inhibitor
O=C(O)COc1ccc(F)cc1Br	-	-	-	-	-	-
O=C(NN1C(=O)C2C3C=CC(C4CC34)C2C1=O)c1cccc(Cl)c1 (configuration not stated)	132	?	?	-	48	-
Cc1ccc(/C=N/NC(=O)c2nnn(-c3nonc3N)c2C(C)C)o1	-	-	-	-	-	-
O=C(Nc1ccc2oc(-c3ccccc3F)nc2c1)c1ncn[nH]1	80	-	-	.	52	-
COc1ccc(OC(=O)COc2ccc(Cl)cc2)cc1	-	?	-	-	-	-
CC1CC1C(=O)Nc1cc(S(=O)(=O)N2CCOCC2)ccc1N1CCCC1 (configuration not stated)	-	-	?	-	-	10µM
Cc1ccc(N2C(=O)N3[C@H](c4ccc(F)cc4)[C@@H]4C(=O)N(C5CCCCC5)C(=O)[C@@H]4[C@]3(Cc3ccccc3)C2=O)cc1	-	11.7µM	-	-	-	-
CCCCc1nc2cc(C(=O)N(C)C(C)c3ccccn3)ccc2o1 (configuration not stated)	30.3	-	-	-	23.3	-
COC(=O)c1ccc(C)c(NC(=O)COC(=O)C2CC3CCCC(C2)C3=O)c1 (configuration not stated)	.	-	-	-	.	-
CSc1nc2ccc(NC(=O)NC(=O)c3c(F)cccc3F)cc2s1	-	-	-	-	17	-
O=[N+]([O-])c1ccc(Cc2nnc(-c3ccc(F)cc3)o2)cc1	75	-	-	-	33	-
CCc1c(C(=O)Nc2ccccc2C(N)=O)csc1C	-	-	-	-	31	-
CCOC(=O)c1cc(-c2ccccc2)nn1CC1CC(c2ccc(OC)cc2)=NO1 (configuration not stated)	.	.	-	.	.	?
O=C(CSc1nnc(Cc2ccccc2)o1)N1CCOCC1	-	-	?	-	-	-
Cc1nc(C(=O)N2CCCC(C(=O)c3cccc(OC(C)C)c3)C2)cs1 (configuration not stated)	-	?	-	-	-	?
COC(=O)c1ccc(NC(=O)CCc2c(C)nc3c(c2C)c(=O)n(C)c(=O)n3C)cc1	.	.	-	.	.	.
CCc1ccc(CN(C)C(=O)CCc2nnc(Cc3cccc(C)c3)o2)nc1	-	?	-	?	-	-
CCc1ccc(NC(=O)/C(C#N)=C/c2cc3ccc(C)cc3nc2N2CCOCC2)cc1	-	-	-	-	-	-
CCC(NC(=S)NCc1ccc(F)cc1)c1ccc(C(C)C)cc1 (configuration not stated)	-	?	-97	10µM	-	?
NC(=N\N=CCc1ccccc1)/C(N)=N/N=CCc1ccccc1	.	.	-	.	.	-
COc1ccccc1C(=O)NC(=O)COC(=O)c1ccc(C)o1	.	-	-	-	.	-[8.37 µM]
COC(=O)c1c(-c2ccc(OC)cc2)sc2cc3c(cc12)OCO3	.	-	-	-	.	11.2µM
C/C(=N\Nc1nc(N)cc(Cl)n1)c1cccc(N)c1	39	-	-	-	52	-
OC1(c2ccc(OC(F)F)cc2)CSC(=Nc2cccnc2)N1Cc1ccco1 (configuration not stated)	-	?	-	?	-	11.2µM
CC(C)C(NC(=O)Cc1ccccc1[N+](=O)[O-])C(C)C	-	11.7µM	-	-	-	-
SMILES	Shiga toxin inh	Pf growth 96h	HCMV antiviral	Pf growth 48h	Cycloheximide cs	HCV inhibitor
COc1ccc(CCNC(=O)Cn2c(=O)[nH]c3ccsc3c2=O)cc1OC	-	-	-	12µM	-	-
Cc1cc(C2=CC(=O)C[C@H](c3ccc4c(c3)OCO4)C2)ccc1F	.	?	-	-	.	-
COc1ccc(N2CC(O)=C(c3nc(C)cs3)C2=N)cc1	-	-	-	.	-	-
O=C(Nc1cccnc1)C1Cc2c(-c3cccc(F)c3)ccnc2O1 (configuration not stated)	.	.	-	.	.	.
COc1cccc(C(=O)NC(c2ccccc2)C2CCCC2)c1 (configuration not stated)	-	?	-	?	-	-
Cc1cc(C(=O)OC(C(=O)Nc2cccc(C(F)(F)F)c2)c2ccccc2)c(C)o1 (configuration not stated)	-	5.2µM	-	9.3µM	-	?
CNc1nc(SCC(=O)Nc2ccccc2)nc(N2CCOCC2)n1	-	-	-	-	-	-

Assay outcomes: PubChem, National Center for Advancing Translational Sciences (NCATS)
